High-throughput results as filed in PubChem.
Rows were chosen to be rich in hits. Some 3.2% of all compounds tested hit in one or more screens of this group.
LGR2 inh = inhibitors of bursicon-induced LGR2 CRE-luciferase signal, primary screen, cell-based, HEK293, CRE-luciferase reporter, bursicon stimulation. Drosophila bursicon receptor LGR2 (rickets). bursicon-stimulated, 4 h. inhibition, % at 9.99 µM. 380,000 compounds, 0.35% hits. AID 720647, 2013;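 active = drop in luminescence signal, shown as inhibition above about 50% in the replicate tests, limit read from the data, passing the limit was not always enough; inconclusive = probably only some replicates passing the limit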;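 also: agonist challenge used bursicon conditioned medium at about half maximal strength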
EWS-Fli block = EWS/Fli-driven NR0B1 reporter inhibitors, primary screen, A673 cells, NR0B1 luciferase, luminescence, MLPCN library; inhibition, % at 12.6 µM; AID 651661, 2012; 350,000 compounds, 0.67% hits; viability-normalised;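 active = mean inhibition of at least 50% after viability correction, with every replicate also passing that limit; inconclusive = mean reaches 50% but only one of two replicates passes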;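 also: firefly luciferase signal divided by Alamar Blue viability fluorescence both relative to DMSO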
TWEAK-Fn14 inh = inhibitors of TWEAK-Fn14 signaling, primary screen, luciferase reporter cells, uHTS. TWEAK-stimulated Fn14 reporter cells, luciferase luminescence, 8 h. inhibition, % at 10 µM. 360,000 compounds, 2% hits; in the data active = inhibition above about 50%
EBV LMP1 NFkB = EBV LMP1-driven NF-kappaB luciferase reporter inhibitors, primary screen, cell-based, luminescence, single point; inhibition, % at 12.5 µM; 350,000 compounds, 0.69% hits; LMP1-induced NF-kappaB luciferase reporter cells; in the data active = inhibition above about 41%; inconclusive = no clear call, values can overlap the other calls;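 also: 0% = neutral control wells and 100% = reference inhibitor control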
TROY signal inh = inhibitors of TROY-driven NF-kB signaling, primary screen, Q293 LMP1-TROYcd cells, NF-kB luciferase, uHTS; 360,000 compounds, 0.98% hits; Q293 LMP1-TROYcd NF-kB luciferase reporter, 4 h; inhibition, % at 10 µM;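 active = compounds whose plate-normalised and pattern-corrected inhibition of the luciferase reporter signal at the single screening dose is 50% or more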
PAX8 reporter = inhibitors of PAX8-driven TPO luciferase reporter, primary screen, RMG-I cells, single concentration; SteadyGlo, 24 h; inhibition, % at 12.6 µM; 360,000 compounds, 1.2% hits;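 active = mean replicate inhibition at least 60% with every replicate also reaching 60%; inconclusive = only one of the two criteria is met; inactive = mean below 60% and not all replicates reaching 60%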;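 also: luciferase light reporting Pax8 driven TPO promoter activity; plate controls were median of neutral control wells for no effect and mitoxantrone controls for full effect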
* hit, by the source's call; ? = inconclusive; · = no result given.

SMILES	LGR2 inh	EWS-Fli block	TWEAK-Fn14 inh	EBV LMP1 NFkB	TROY signal inh	PAX8 reporter
COc1nc(=O)n(C2C=CC(=O)O2)cc1F (stereo not given)	-23	1	64*	-29	-12	29
CO[C@@H]1CN(C)C(=O)c2cc(NS(C)(=O)=O)ccc2OC[C@H](C)N(Cc2ccccn2)C[C@@H]1C	-7	-6	·	·	·	·
COc1ccc(C2(C#N)CCC(=O)N2c2ccccc2)cc1 (stereo not given)	·	-4	-17	5	52*	-8
C[C@@H]1CN([C@H](C)CO)C(=O)Cc2cc(NS(=O)(=O)c3ccc(Cl)cc3)ccc2O[C@@H]1CN(C)Cc1ccc(C(=O)Nc2ccccc2N)cc1	-8	-1	·	·	·	21
COc1ccc(/C=N\n2nnc3ccccc32)cc1	·	·	90*	36	45	19
CC1CCN(c2ccc(NC(=O)c3ccc([N+](=O)[O-])o3)cc2)CC1	2	13	42	-126	9	36
C=C(C)c1nc(Oc2ccccc2)nc(Oc2ccccc2)n1	20	42	37	-2	-12	97*
O=C(c1ccc(F)cc1)N1CC(=O)N2[C@H](CO)[C@H](c3ccc(-c4cccnc4)cc3)[C@@H]2C1	8	11	·	·	·	-16
CCCNC(=O)N1CC(=O)N2[C@H](CO)[C@H](c3ccc(C#Cc4ccc(F)cc4)cc3)[C@H]2C1	-1	·	·	·	·	·
Cc1cc(CNC(=O)COc2cc(F)ccc2[N+](=O)[O-])c2ccccc2n1	-10	7	77*	7	7	18
COC(=O)c1sccc1N/N=C/c1cccc(Oc2ccccc2)c1	20	-44	53*	-24	71*	-76
Oc1ccc(CN2CCC(Cc3ccccc3)CC2)c2cccnc12	20	43	·	·	·	76*
COc1ccc(/C=N\NC(=O)/C(=C\Nc2nccc(C)n2)NC(=O)c2ccccc2)cc1	10	·	71*	7	·	·
C[C@@H]1CN([C@@H](C)CO)C(=O)c2cc(C3=CCCC3)cnc2O[C@H]1CN(C)C(=O)Nc1cccc(F)c1	1	11	·	·	·	5
CCc1ccc(NC(=O)c2cnn3c(C(F)F)cc(C)nc23)cc1	2	0	-19	2	2	7
COc1ccc(OC)c(CCNC(=O)Cn2nc(C)c3c(C)n(-c4ccc(C)cc4)nc3c2=O)c1	12	16	37	1	39	71*
Cc1ccc(/C=C/C(O)=C2/C(=O)N(C)C3(C)CC2c2ccccc2O3)cc1 (stereo not given)	·	·	51*	-1	2	44
O=C(Nc1ccccc1)N(CCCN1CCOCC1)Cc1cc2cc3c(cc2[nH]c1=O)OCCO3	·	·	28	-11	23	·
Cn1c(=O)c2c(nc(N3CCc4ccccc4C3)n2Cc2ccccc2F)n(C)c1=O	·	·	61*	13	47	·
COc1ccc(C(=O)c2coc3ccc(O)cc23)cc1	37	-30	56*	-3	-9	-84
CN1CCN(C(=O)C[C@H]2C[C@H]3c4cc(NC(=O)c5cccnc5)ccc4O[C@H]3[C@@H](CO)O2)CC1	29	0	·	·	·	0
COc1ccc(C(C)NC(=O)c2ccc(Br)cc2)cc1OC (stereo not given)	·	6	3	-2	29	138*
CC(=O)Nc1nc(-c2ccc3c(c2)CCN3C(=O)C2CC2)c(C)s1	6	7	12	82*	-23	23
CCN1CCN(Cc2ccc(NC(=O)Nc3ccc(OC)cc3)cc2)CC1	-10	-55	-16	-11	-29	-88
C[C@@H]1CCCCO[C@H](CN(C)Cc2ccc(C(F)(F)F)cc2)[C@H](C)CN([C@@H](C)CO)C(=O)c2cc(NS(=O)(=O)c3ccc(Cl)cc3)ccc2O1	11	27	·	·	·	105*
SMILES	LGR2 inh	EWS-Fli block	TWEAK-Fn14 inh	EBV LMP1 NFkB	TROY signal inh	PAX8 reporter
COC(=O)C(CC#Cc1ccc2c(c1)[C@]1(C(=O)N2)[C@H](c2ccccc2OCCO)N2[C@H](c3ccccc3)[C@H](c3ccccc3)OC(=O)[C@H]2[C@@H]1C(=O)N1CCc2cc(OC)c(OC)cc2C1)C(=O)OC	·	56*	·	·	·	-14
COCCn1c(SCC(=O)Nc2ccc3c(c2)OCCO3)nc2c(c1=O)SC(C)C2 (stereo not given)	-63	-48	-23	-40	-42	-37
COc1ccc(S(=O)(=O)N(C)C[C@@H]2Oc3ccc(NC(=O)Nc4ccc(C(F)(F)F)cc4)cc3CC(=O)N([C@H](C)CO)C[C@H]2C)cc1	-2	-17	·	·	·	0
COc1ccccc1NS(=O)(=O)c1ccc2c(c1)OCCO2	9	-17	4	-5	15	-24
CN(C)C(=O)c1ccc(-c2ccc(C3[C@H]4CNC[C@@H]3N4C(=O)NC3CCCCC3)cc2)cc1 (stereo not given in full)	7	·	·	·	·	·
O=C(C[C@@H]1C=C[C@@H](NS(=O)(=O)c2ccccc2)[C@H](CO)O1)NCc1ccc(Cl)c(Cl)c1	20	-4	·	·	·	12
COc1cc2ccccc2cc1C(=O)N/N=C/c1cccs1	-16	58*	-26	24	-16	41
C[C@@H]1CN([C@H](C)CO)C(=O)c2cc(N(C)C)ccc2O[C@@H]1CN(C)Cc1ccc(C(=O)Nc2ccccc2N)cc1	·	74*	·	·	·	50
N/C(=N\OC(=O)c1cc(Cl)ccc1Cl)c1ccccn1	34	44	75*	25	34	23
Nc1cc2c3c(cccc3c1)C(=O)N(CCN1CCCC1)C2=O	-19	39	-18	-13	-12	11
CN(Cc1ccco1)c1ncnc2ccc(-c3ccc4c(c3)OCO4)cc12	·	3	3	4	-28	6
CC1(C)Oc2ccc(NC(=O)C3COc4ccccc4O3)cc2O1 (stereo not given)	·	·	42	-7	54*	-94
O=C(O)c1ccccc1Nc1cccc(OCc2ccc3ccccc3n2)c1	-39	-14	14	82*	24	8
CC(=O)O[C@H]1CC[C@@]2(C)C(=CC[C@H]3[C@@H]4CC[C@H](C(C)=O)[C@@]4(C)CC[C@@H]32)C1	-3	-5	-12	54*	5	-1
O=c1cc(-c2ccc(O)cc2)oc2ccc3ccccc3c12	100*	89*	102*	-7	88*	110*
COc1ccc(CCNC(=O)COC(=O)c2cccs2)cc1OC	9	2	12	-5	-15	-29
Cc1noc(C)c1S(=O)(=O)Nc1ccc2c(c1)CC(=O)N([C@@H](C)CO)C[C@H](C)[C@@H](CN(C)Cc1ccc(Cl)c(Cl)c1)O2	5	-5	·	·	·	1
COc1ccc(C(=O)N2CCN(c3ncnc4c(-c5ccccc5)nsc34)CC2)cc1	·	·	16	10	6	-19
O=c1c2c(nc3cc(-c4cccc(F)c4)[nH]n13)CCC2	4	-39	43	0	10	-94
COc1ccc(-c2cn[nH]c2-c2ccc(OCC(=O)NN)cc2O)cc1	7	-3	54*	10	42	-12
